Assay results reported in PubChem BioAssay (NCI).
About 83,000 compounds went through this panel and 20% of them were active in at least one assay; those are over-represented in the sample as a whole.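 Interpretation: 100, growth as untreated; towards 0, rising growth inhibition; 0, no net growth; 0 to -100, cell death. Compounds scoring below 10 were considered active.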 A number with no mark means an inactive call. Activity calls are given as the source filed them.

How the values were obtained:
Test in all cases: NCI-60 one-dose screen, 48 h (100 = growth as untreated, 0 = no growth, -100 = all killed)
Conditions in all cases: 10 µM unless noted
NCI-H23 lung = tested on: NCI-H23 lung
NCI-H226 lung = tested on: NCI-H226 lung
NCI-H322M lung = tested on: NCI-H322M lung
HOP-62 NSCLC = tested on: HOP-62 NSCLC
NCI-H460 lung = tested on: NCI-H460 lung
NCI-H522 lung = tested on: NCI-H522 lung
A549/ATCC NSCLC = tested on: A549/ATCC NSCLC
786-0 renal = tested on: 786-0 renal
COLO 205 colon = tested on: COLO 205 colon
DU-145 prostate = tested on: DU-145 prostate
K-562 leukemia = tested on: K-562 leukemia
MALME-3M melanoma = tested on: MALME-3M melanoma
MDA-MB-231 breast = tested on: MDA-MB-231 breast
RXF 393 renal = tested on: RXF 393 renal
SF-268 CNS = tested on: SF-268 CNS
SF-295 CNS = tested on: SF-295 CNS
SF-539 CNS = tested on: SF-539 CNS
UACC-257 melanoma = tested on: UACC-257 melanoma
HOP-92 NSCLC = tested on: HOP-92 NSCLC
M14 melanoma = tested on: M14 melanoma

| Compound | growth (NCI-H23 lung) | growth (NCI-H226 lung) | growth (NCI-H322M lung) | growth (HOP-62 NSCLC) | growth (NCI-H460 lung) | growth (NCI-H522 lung) [%] | growth (A549/ATCC NSCLC) [%] | growth (786-0 renal) | growth (COLO 205 colon) | growth (DU-145 prostate) | growth (K-562 leukemia) | growth (MALME-3M melanoma) | growth (MDA-MB-231 breast) | growth (RXF 393 renal) | growth (SF-268 CNS) | growth (SF-295 CNS) | growth (SF-539 CNS) | growth (UACC-257 melanoma) [%] | growth (HOP-92 NSCLC) | growth (M14 melanoma) |
| --- | --- | --- | --- | --- | --- | --- | --- | --- | --- | --- | --- | --- | --- | --- | --- | --- | --- | --- | --- | --- |
| COc1cc2ncnc(Nc3ccc(S(=O)(=O)Nc4cc(C)on4)cc3)c2cc1OCCCN1CCN(c2ccc([N+](=O)[O-])cc2)CC1 | 103% | 107% | 103% | 106% | 110% | 94.7 | 106 | 109% | 105% | 112% | 120% | 104% | 97.9% | 115% | 102% | 109% | 102% | 107 |  |  |
| O=C(N/N=C/c1ccc([N+](=O)[O-])o1)c1ccc(O)cc1 | 41.5% | 89.7% | 65.6% | 30.3% | 18.8% |  | 36.9 | 63.4% |  |  |  | -34.9% (active) | 57.9% | 82.5% | 12.6% | 49.8% | 8.11% (active) | 17.1 | 103% | 4.75% (active) |
| COC(=O)[C@H](Cc1cn(C)cn1)NC(=O)[C@H](CC(C)C)NC(=O)Nc1cc(C(F)(F)F)cc(C(F)(F)F)c1 | -84.5% [100 µM] (active) | -54.7% [100 µM] (active) | -97.8% [100 µM] (active) | -100% [100 µM] (active) | -59.8% [100 µM] (active) |  |  | -94.9% [100 µM] (active) | -84.4% [100 µM] (active) | -100% [100 µM] (active) | -65.4% [100 µM] (active) | -93.5% [100 µM] (active) | -94% [100 µM] (active) | -89.3% [100 µM] (active) | -92.8% [100 µM] (active) | -96.5% [100 µM] (active) |  |  | -98.2% [100 µM] (active) | -95.2% [100 µM] (active) |
| O=C1OC(/C=C/c2ccccc2)=NC/1=C/c1ccccc1[N+](=O)[O-] | 106% | 93.3% | 84.6% | 91.4% | 103% |  |  | 97.6% | 98% | 105% | 106% | 96.9% | 99% | 116% | 99.7% | 97.4% | 89.8% |  | 81.2% | 99.6% |
| COC(=O)[C@@H](Cc1c[nH]c2ccccc12)NC(=O)/C=C/c1ccccc1 | 39.4% | 60.2% | 33.8% | 19% | 9.94% (active) |  |  | 28.8% | 97.3% | 12% | 15.9% | 35.1% | 37.7% | -25.6% (active) | 42.9% | -1.2% (active) | -66.8% (active) |  | 54.6% | -37.5% (active) |
| COc1ccc(-c2ccc(-c3ccc(C(=N)N)s3)s2)cc1 | -70.3% (active) | -50.9% (active) | -93.4% (active) | -81.6% (active) | -64.2% (active) |  |  | -64.4% (active) | -89.2% (active) | -95.5% (active) | -21.5% (active) | -61.4% (active) | -79.9% (active) | -57.5% (active) | -61.3% (active) | -77.6% (active) | -75.5% (active) |  | -64.2% (active) | -55.1% (active) |
| C[N+](C)(C)CC(=O)N/N=C\c1ccco1 | 99.6% | 103% | 105% | 86.5% | 108% | 85.7 | 98.1 | 102% | 107% | 104% | 53.3% | 100% | 118% | 118% | 105% | 106% | 95.3% | 106 |  |  |
| CCCCCc1c(C)[nH]c(/C=C2\N=C(c3ccc[nH]3)C=C2Oc2ccc(OC)cc2)c1C | -67.1% [100 µM] (active) | -15.7% [100 µM] (active) | -6.72% [100 µM] (active) | -54.5% [100 µM] (active) | -46.1% [100 µM] (active) |  |  | -92.2% [100 µM] (active) | -83.9% [100 µM] (active) | -59.2% [100 µM] (active) | -14.6% [100 µM] (active) | -75.4% [100 µM] (active) | -71.2% [100 µM] (active) | -68.3% [100 µM] (active) | -83.5% [100 µM] (active) | -82.1% [100 µM] (active) |  |  | -12.6% [100 µM] (active) | -94.7% [100 µM] (active) |
| ClCCn1cnc2c(SCc3ccccc3Cl)ncnc21 | 53.1% | 57% | 40.4% | 64% | 2.49% (active) |  | 40.1 | 33% | 41.7% | 25.4% | 13% | 43% | 66.5% |  | 31.3% | 8.93% (active) | 30.9% | 58.7 | 62.3% |  |
